# Assays:
# Type in all cases: functional
# [1] = biological target: Solute carrier family 2, facilitated glucose transporter member 1 (Homo sapiens) (UniProt P11166); assay: ST_JUDE_LEISH: Cytotoxicity at 2uM final concentration against transgenic Leishmania Mexicana promastigotes LmGLUT1 that are glucose transport deficient and complemented with the human glucose transporter GLUT1. Activity is measured by DNA content using SYBR green in vitro
# [2] = biological target: Hexose transporter 1 (Plasmodium falciparum) (UniProt O97467); assay: ST_JUDE_LEISH: Cytotoxicity at 2uM final concentration against transgenic Leishmania Mexicana promastigotes LmPfHT that are glucose transport deficient and complemented with the Plasmodium falciparum hexose transporter. Activity is measured by DNA content using SYBR green in vitro
# [3] = biological target: Glucose transporter (Leishmania mexicana) (UniProt O61059); assay: ST_JUDE_LEISH: Cytotoxicity at 2uM final concentration against transgenic Leishmania Mexicana promastigotes LmGT2 that are glucose transport deficient and complemented with the L. Mexicana glucose transporter 2. Activity is measured by DNA content using SYBR green in vitro
# Sequence of Solute carrier family 2, facilitated glucose transporter member 1 (Homo sapiens) (P11166 whole entry): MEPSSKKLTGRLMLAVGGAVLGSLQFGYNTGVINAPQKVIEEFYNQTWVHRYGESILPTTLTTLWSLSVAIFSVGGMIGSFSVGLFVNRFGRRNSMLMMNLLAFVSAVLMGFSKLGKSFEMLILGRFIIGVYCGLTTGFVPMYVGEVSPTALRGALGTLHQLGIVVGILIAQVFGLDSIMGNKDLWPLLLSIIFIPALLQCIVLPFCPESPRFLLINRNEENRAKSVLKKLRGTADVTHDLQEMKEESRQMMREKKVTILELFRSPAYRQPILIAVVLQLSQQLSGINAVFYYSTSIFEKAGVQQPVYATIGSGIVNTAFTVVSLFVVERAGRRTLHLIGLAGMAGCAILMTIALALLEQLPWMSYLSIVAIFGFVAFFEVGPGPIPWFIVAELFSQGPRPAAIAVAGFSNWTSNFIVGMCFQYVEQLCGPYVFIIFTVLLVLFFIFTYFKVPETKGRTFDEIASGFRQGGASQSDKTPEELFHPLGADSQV
SMILES,inhibition [1],inhibition [2],inhibition [3]
Cn1cc(C2CCN(CCCCNC(=O)c3ccc(-c4ccc(C(F)(F)F)cc4)c(CO)c3)CC2)c2ccccc21,4.11%,3.1%,2.35%
CCc1cc(-c2n[nH]c(C(F)(F)F)c2-c2ccccc2)c(O)cc1OC,2.03%,1.54%,2.44%
CCOC(=O)c1sc(C(C)Nc2ccccc2)nc1-c1ccccc1 (stereo unspecified),0.89%,-0.3%,-1.6%
O=C1c2ccccc2-n2c1nc1ccccc1c2=O,-2.52%,-2.55%,-3.28%
CC(C)C(C(=O)Nc1ccc(S(=O)(=O)N(C)C)cc1)c1ccc(Cl)cc1 (stereo unspecified),-2.78%,-3.31%,0.19%
Cc1ccccc1CNc1noc(-c2sccc2Br)n1,-2.66%,-1.49%,-1.5%
O=C(Nc1ccc(N2CCCCC2)c(Cl)c1)c1ccc(Br)o1,1.4%,2.17%,2.35%
CC(C)(C)c1ccc(CN2CCC(NC(=O)c3ccc(-c4ccccc4F)s3)CC2)cc1,0.69%,-2.65%,-2.5%
Cc1ccc(C(=O)NC2CC2)cc1-c1ccc2c(cnn2S(=O)(=O)c2ccc(F)cc2)c1,3.39%,3.78%,0.4%
COC(=O)c1cc(OC2CCOC2=O)cc2c1OC(C)(C)O2 (stereo unspecified),10.9%,12.7%,8.43%
COc1cccc(NC(=O)c2cc(Br)cc(N3CCN(c4ccncc4)CC3)c2)c1,2.41%,2.07%,2.41%
Cc1ccc(NC(=O)c2ccc3ncccc3c2)cc1OC1CCN(CCC(C)C)C1 (stereo unspecified),2.61%,3.22%,3.54%
CC(=O)NCCNc1nccc(N2CCc3ncnc(Nc4ccc(OCc5cccc(F)c5)c(Cl)c4)c3C2)n1,0.07%,-2.13%,-2.74%
COc1ccc2nccc([C@@H](O)CN3CCC(NC(=O)/C=C/c4ccc5cc(C)[nH]c5c4)CC3)c2c1,3.96%,3.03%,1.91%
CC(C)Cc1csc(NC(=O)C=Cc2ccco2)c1C(=O)O,-0.28%,0.8%,-0.08%
COc1cc2c(cc1C(F)(F)F)N(C(=O)Nc1cc(-c3ccncc3)cc(-c3cccnc3)c1)CC2,3.84%,-0.38%,-0.7%
COc1cc(CNC2Cc3ccccc3C2)ccc1Oc1ccc2nc[nH]c2c1,2.66%,0.67%,0.95%

# Source: ChEMBL document CHEMBL3433997, “St. Jude Leishmania screening dataset” (2016)
